# Test results from paper PMC8384837, “Expanding the binding specificity for RNA recognition by a PUF domain”.
# Tests used:
# Assay in all cases: yeast three-hybrid, YBZ-1, SC-Leu-His + 0.5 mM 3-AT, 4 days
# Details in all cases: tags: N-Gal4 AD-HA kept; label: inside an RPR1-promoter hybrid RNA with tandem MS2 sites; ssRNA
# PUM1 PUF domain R1-RSQ = PUM1 PUF domain R1-RSQ (Homo sapiens, UniProt Q14671 828-1176, S863R;R864S)
# Summary of the method: (§1)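 Matching RNA elements and Pumilio-1 PUF domain libraries, randomized at the three base-contacting residues of every repeat, were co-expressed from a centromeric plasmid in strain YBZ-1 (LexA–MS2 coat fusion, HIS3 reporter). The repeat regions were PCR-amplified and Illumina-sequenced from cells grown four days on SC-Leu (input) or SC-Leu-His + 0.5 mM 3-AT (selection). The interaction score is the log change in variant frequency from input to selection. It is computed in log2, with a pseudocount of 1 for absent variants.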
# PUM1 PUF domain R1-SWR = PUM1 PUF domain R1-SWR (Homo sapiens, UniProt Q14671 828-1176, R864W;Q867R)
# Summary of the method: as §1
# PUM1 PUF domain R4-LNC = PUM1 PUF domain R4-LNC (Homo sapiens, UniProt Q14671 828-1176, N971L;H972N;Q975C)
# Summary of the method: as §1
# PUM1 PUF domain R4-WAV = PUM1 PUF domain R4-WAV (Homo sapiens, UniProt Q14671 828-1176, N971W;H972A;Q975V)
# Summary of the method: as §1
# PUM1 PUF domain R7-RCR = PUM1 PUF domain R7-RCR (Homo sapiens, UniProt Q14671 828-1176, S1079R;N1080C;E1083R)
# Summary of the method: as §1
# PUM1 PUF domain R8-QWK = PUM1 PUF domain R8-QWK (Homo sapiens, UniProt Q14671 828-1176, N1122Q;Y1123W;Q1126K)
# Summary of the method: as §1
# PUM1 PUF domain R6-LWT = molecular target: T1, PUM1 PUF domain R6-LWT (Homo sapiens, UniProt Q14671 828-1176, N1043L;Y1044W;Q1047T)
# T1 sequence: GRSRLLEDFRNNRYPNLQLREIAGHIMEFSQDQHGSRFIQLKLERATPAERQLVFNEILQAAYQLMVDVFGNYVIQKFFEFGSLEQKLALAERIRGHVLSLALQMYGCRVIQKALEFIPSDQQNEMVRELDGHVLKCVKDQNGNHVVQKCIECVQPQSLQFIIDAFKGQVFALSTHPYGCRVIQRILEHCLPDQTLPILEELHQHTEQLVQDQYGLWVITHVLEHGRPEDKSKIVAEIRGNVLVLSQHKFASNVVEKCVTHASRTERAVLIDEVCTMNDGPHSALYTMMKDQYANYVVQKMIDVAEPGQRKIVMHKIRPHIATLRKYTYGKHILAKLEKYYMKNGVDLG
# Summary of the method: as §1
# PUM1 PUF domain R4-AHV = PUM1 PUF domain R4-AHV (Homo sapiens, UniProt Q14671 828-1176, N971A;Q975V)
# Summary of the method: as §1
# PUM1 PUF domain R4-PYF = PUM1 PUF domain R4-PYF (Homo sapiens, UniProt Q14671 828-1176, N971P;H972Y;Q975F)
# Summary of the method: as §1
# PUM1 PUF domain R5-RYP = PUM1 PUF domain R5-RYP (Homo sapiens, UniProt Q14671 828-1176, C1007R;R1008Y;Q1011P)
# Summary of the method: as §1
# PUM1 PUF domain R2-SWF = PUM1 PUF domain R2-SWF (Homo sapiens, UniProt Q14671 828-1176, N899S;Y900W;Q903F)
# Summary of the method: as §1
# PUM1 PUF domain R3-FSN = PUM1 PUF domain R3-FSN (Homo sapiens, UniProt Q14671 828-1176, C935F;R936S;Q939N)
# Summary of the method: as §1
# PUM1 PUF domain R3-MRW = PUM1 PUF domain R3-MRW (Homo sapiens, UniProt Q14671 828-1176, C935M;Q939W)
# Summary of the method: as §1
# PUM1 PUF domain R2-MWG = PUM1 PUF domain R2-MWG (Homo sapiens, UniProt Q14671 828-1176, N899M;Y900W;Q903G)
# Summary of the method: as §1
# PUM1 PUF domain R5-ARK = PUM1 PUF domain R5-ARK (Homo sapiens, UniProt Q14671 828-1176, C1007A;Q1011K)
# Summary of the method: as §1
# PUM1 PUF domain R5-NGR = PUM1 PUF domain R5-NGR (Homo sapiens, UniProt Q14671 828-1176, C1007N;R1008G;Q1011R)
# Summary of the method: as §1
# PUM1 PUF domain R5-LHI = PUM1 PUF domain R5-LHI (Homo sapiens, UniProt Q14671 828-1176, C1007L;R1008H;Q1011I)
# Summary of the method: as §1
# PUM1 PUF domain R8-HFT = PUM1 PUF domain R8-HFT (Homo sapiens, UniProt Q14671 828-1176, N1122H;Y1123F;Q1126T)
# Summary of the method: as §1
# PUM1 PUF domain R3-RMW = PUM1 PUF domain R3-RMW (Homo sapiens, UniProt Q14671 828-1176, C935R;R936M;Q939W)
# Summary of the method: as §1
# PUM1 PUF domain R3-RSR = PUM1 PUF domain R3-RSR (Homo sapiens, UniProt Q14671 828-1176, C935R;R936S;Q939R)
# Summary of the method: as §1
# Sequence of PUM1 PUF domain R4-WAV (Q14671 828-1176 N971W/H972A/Q975V): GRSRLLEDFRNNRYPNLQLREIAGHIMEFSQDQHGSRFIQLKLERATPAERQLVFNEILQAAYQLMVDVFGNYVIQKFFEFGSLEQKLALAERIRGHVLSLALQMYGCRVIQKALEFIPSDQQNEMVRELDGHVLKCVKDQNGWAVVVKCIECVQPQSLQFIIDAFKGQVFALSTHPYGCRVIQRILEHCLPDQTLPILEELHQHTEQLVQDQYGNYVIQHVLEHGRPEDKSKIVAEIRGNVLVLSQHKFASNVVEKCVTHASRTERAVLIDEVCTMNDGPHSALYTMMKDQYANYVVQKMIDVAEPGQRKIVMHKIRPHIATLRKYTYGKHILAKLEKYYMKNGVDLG
sequence,measurement,setting,value
GGCUAGAACUAGUGGAUCCCCCGGCGCCCGGCGGCUCGAGCCCGGGUAAGUGUAAAUCGUCUGCAUGCCGCCGGGCGCCAUGCCUGCAGGUCGACUCUAGAAAACAUG,binding signal,PUM1 PUF domain R1-RSQ,4.74 log2 enrichment (interaction score)
same,binding signal,PUM1 PUF domain R1-SWR,3.04 log2 enrichment (interaction score)
GGCUAGAACUAGUGGAUCCCCCGGCGCCCGGCGGCUCGAGCCCGGGUAAGUGUAUAUAGUCUGCAUGCCGCCGGGCGCCAUGCCUGCAGGUCGACUCUAGAAAACAUG,binding signal,PUM1 PUF domain R4-LNC,2.66 log2 enrichment (interaction score)
same,binding signal,PUM1 PUF domain R4-WAV,5.71 log2 enrichment (interaction score)
GGCUAGAACUAGUGGAUCCCCCGGCGCCCGGCGGCUCGAGCCCGGGUAAGUCUAAAUAGUCUGCAUGCCGCCGGGCGCCAUGCCUGCAGGUCGACUCUAGAAAACAUG,binding signal,PUM1 PUF domain R7-RCR,4.6 log2 enrichment (interaction score)
GGCUAGAACUAGUGGAUCCCCCGGCGCCCGGCGGCUCGAGCCCGGGUAAGUGUAAAUAGUCUGCAUGCCGCCGGGCGCCAUGCCUGCAGGUCGACUCUAGAAAACAUG,binding signal,PUM1 PUF domain R8-QWK,2.09 log2 enrichment (interaction score)
same,binding signal,PUM1 PUF domain R6-LWT,6.06 log2 enrichment (interaction score)
same,binding signal,PUM1 PUF domain R4-AHV,4.52 log2 enrichment (interaction score)
same,binding signal,PUM1 PUF domain R4-PYF,7.96 log2 enrichment (interaction score)
same,binding signal,PUM1 PUF domain R4-WAV,2.33 log2 enrichment (interaction score)
same,binding signal,PUM1 PUF domain R5-RYP,2.37 log2 enrichment (interaction score)
same,binding signal,PUM1 PUF domain R2-SWF,1.61 log2 enrichment (interaction score)
GGCUAGAACUAGUGGAUCCCCCGGCGCCCGGCGGCUCGAGCCCGGGUAAGUGUAAGUAGUCUGCAUGCCGCCGGGCGCCAUGCCUGCAGGUCGACUCUAGAAAACAUG,binding signal,PUM1 PUF domain R3-FSN,2.79 log2 enrichment (interaction score)
same,binding signal,PUM1 PUF domain R3-MRW,5.09 log2 enrichment (interaction score)
GGCUAGAACUAGUGGAUCCCCCGGCGCCCGGCGGCUCGAGCCCGGGUAAGUUUAAAUAGUCUGCAUGCCGCCGGGCGCCAUGCCUGCAGGUCGACUCUAGAAAACAUG,binding signal,PUM1 PUF domain R7-RCR,5.68 log2 enrichment (interaction score)
GGCUAGAACUAGUGGAUCCCCCGGCGCCCGGCGGCUCGAGCCCGGGUAAGUGAAAAUAGUCUGCAUGCCGCCGGGCGCCAUGCCUGCAGGUCGACUCUAGAAAACAUG,binding signal,PUM1 PUF domain R6-LWT,2.9 log2 enrichment (interaction score)
GGCUAGAACUAGUGGAUCCCCCGGCGCCCGGCGGCUCGAGCCCGGGUAAGGGUAAAUAGUCUGCAUGCCGCCGGGCGCCAUGCCUGCAGGUCGACUCUAGAAAACAUG,binding signal,PUM1 PUF domain R8-QWK,3.09 log2 enrichment (interaction score)
GGCUAGAACUAGUGGAUCCCCCGGCGCCCGGCGGCUCGAGCCCGGGUAAGUGUAAAGAGUCUGCAUGCCGCCGGGCGCCAUGCCUGCAGGUCGACUCUAGAAAACAUG,binding signal,PUM1 PUF domain R2-MWG,3.95 log2 enrichment (interaction score)
GGCUAGAACUAGUGGAUCCCCCGGCGCCCGGCGGCUCGAGCCCGGGUAAGUGUCAAUAGUCUGCAUGCCGCCGGGCGCCAUGCCUGCAGGUCGACUCUAGAAAACAUG,binding signal,PUM1 PUF domain R5-ARK,0.39 log2 enrichment (interaction score)
same,binding signal,PUM1 PUF domain R5-NGR,2.58 log2 enrichment (interaction score)
same,binding signal,PUM1 PUF domain R5-LHI,0.32 log2 enrichment (interaction score)
GGCUAGAACUAGUGGAUCCCCCGGCGCCCGGCGGCUCGAGCCCGGGUAAGUGUAAAUUGUCUGCAUGCCGCCGGGCGCCAUGCCUGCAGGUCGACUCUAGAAAACAUG,binding signal,PUM1 PUF domain R1-RSQ,5.08 log2 enrichment (interaction score)
same,binding signal,PUM1 PUF domain R1-SWR,0.84 log2 enrichment (interaction score)
GGCUAGAACUAGUGGAUCCCCCGGCGCCCGGCGGCUCGAGCCCGGGUAAGUGUUAAUAGUCUGCAUGCCGCCGGGCGCCAUGCCUGCAGGUCGACUCUAGAAAACAUG,binding signal,PUM1 PUF domain R5-ARK,3.13 log2 enrichment (interaction score)
same,binding signal,PUM1 PUF domain R5-LHI,3.78 log2 enrichment (interaction score)
GGCUAGAACUAGUGGAUCCCCCGGCGCCCGGCGGCUCGAGCCCGGGUAAGCGUAAAUAGUCUGCAUGCCGCCGGGCGCCAUGCCUGCAGGUCGACUCUAGAAAACAUG,binding signal,PUM1 PUF domain R8-HFT,3.48 log2 enrichment (interaction score)
GGCUAGAACUAGUGGAUCCCCCGGCGCCCGGCGGCUCGAGCCCGGGUAAGUGUAAAAAGUCUGCAUGCCGCCGGGCGCCAUGCCUGCAGGUCGACUCUAGAAAACAUG,binding signal,PUM1 PUF domain R2-MWG,1.87 log2 enrichment (interaction score)
same,binding signal,PUM1 PUF domain R2-SWF,2.22 log2 enrichment (interaction score)
GGCUAGAACUAGUGGAUCCCCCGGCGCCCGGCGGCUCGAGCCCGGGUAAGUGUAAUUAGUCUGCAUGCCGCCGGGCGCCAUGCCUGCAGGUCGACUCUAGAAAACAUG,binding signal,PUM1 PUF domain R3-RMW,2.28 log2 enrichment (interaction score)
same,binding signal,PUM1 PUF domain R3-RSR,3.41 log2 enrichment (interaction score)
same,binding signal,PUM1 PUF domain R3-MRW,2.07 log2 enrichment (interaction score)
GGCUAGAACUAGUGGAUCCCCCGGCGCCCGGCGGCUCGAGCCCGGGUAAGUGUACAUAGUCUGCAUGCCGCCGGGCGCCAUGCCUGCAGGUCGACUCUAGAAAACAUG,binding signal,PUM1 PUF domain R4-WAV,2.23 log2 enrichment (interaction score)
